Results from PubChem BioAssay (Tox21).
Records with an inconclusive call do not appear. Entries that show only a call come without a potency. The source made the active and inactive calls. Unless noted, calls follow the shape of the dose curve; as a rule, active = well fitted curve in the direction sought with a large enough effect in the repeat runs; inconclusive = weak or mixed curves; inactive = no such curve, though single readings can be large; an effect the other way counts as inactive or inconclusive.

Experiments:
Aromatase (Homo sapiens) = Aromatase (Homo sapiens) (UniProt P11511); assay: qHTS assay to identify aromatase inhibitors (AID 743083); also: nearly all actives have a fitted effect of over 55% in size; also: potency is read from the fitted curve at half-maximal effect
Chain of Aromatase (Homo sapiens) (P11511 whole entry, looked up): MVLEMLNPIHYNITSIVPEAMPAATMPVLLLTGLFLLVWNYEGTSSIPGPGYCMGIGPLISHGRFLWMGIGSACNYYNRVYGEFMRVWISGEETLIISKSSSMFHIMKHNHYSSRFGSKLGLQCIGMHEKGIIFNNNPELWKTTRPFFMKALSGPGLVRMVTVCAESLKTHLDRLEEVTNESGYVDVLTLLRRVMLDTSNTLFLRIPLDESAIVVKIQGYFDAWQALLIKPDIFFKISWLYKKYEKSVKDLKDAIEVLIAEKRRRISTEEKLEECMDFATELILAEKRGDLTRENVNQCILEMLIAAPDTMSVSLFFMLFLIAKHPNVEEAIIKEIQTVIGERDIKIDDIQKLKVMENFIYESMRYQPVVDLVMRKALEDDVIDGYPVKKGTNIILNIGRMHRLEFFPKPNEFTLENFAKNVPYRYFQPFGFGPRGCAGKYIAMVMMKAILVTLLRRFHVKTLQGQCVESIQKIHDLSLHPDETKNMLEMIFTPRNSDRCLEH

[1] = qHTS assay to identify small molecule antagonists of the retinoic acid receptor (RAR) signaling pathway (AID 1159552; also: nearly all actives have a fitted effect of over 50% in size; also: potency is read from the fitted curve at half-maximal effect)
Outline: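 Test chemicals and DMSO controls were pin-transferred onto C3RL4 cells a day after seeding; retinol (1 uM final) followed at once. Luminescent reporter output was quantified after 6 hr of co-incubation and 30 min with detection reagent.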

[2] = Caspase-3/7 induction in HepG2 cells by small molecules, qHTS assay (AID 1346978); also: nearly all actives have a fitted effect of over 15% in size; also: potency is read from the fitted curve at half-maximal effect
Outline: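 Wild-type HepG2 cells (2,000/well) were settled 5 h at 37 C, 5% CO2, then exposed to compounds in DMSO for 17 h. Caspase-3/7 activity was read by luminescence 30 min after adding Caspase-Glo 3/7 reagent at room temperature.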

[3] = target: Aryl hydrocarbon receptor (Homo sapiens) (UniProt P35869); assay: qHTS assay to identify small molecule that activate the aryl hydrocarbon receptor (AhR) signaling pathway (AID 743085);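 also: HG2L7.5c1 human HepG2 liver cells with stably integrated DRE-driven firefly reporter; series mostly up to about 70 µM; nearly all actives have a fitted effect of over 15% in size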
Chain of Aryl hydrocarbon receptor (Homo sapiens) (P35869 whole entry, looked up): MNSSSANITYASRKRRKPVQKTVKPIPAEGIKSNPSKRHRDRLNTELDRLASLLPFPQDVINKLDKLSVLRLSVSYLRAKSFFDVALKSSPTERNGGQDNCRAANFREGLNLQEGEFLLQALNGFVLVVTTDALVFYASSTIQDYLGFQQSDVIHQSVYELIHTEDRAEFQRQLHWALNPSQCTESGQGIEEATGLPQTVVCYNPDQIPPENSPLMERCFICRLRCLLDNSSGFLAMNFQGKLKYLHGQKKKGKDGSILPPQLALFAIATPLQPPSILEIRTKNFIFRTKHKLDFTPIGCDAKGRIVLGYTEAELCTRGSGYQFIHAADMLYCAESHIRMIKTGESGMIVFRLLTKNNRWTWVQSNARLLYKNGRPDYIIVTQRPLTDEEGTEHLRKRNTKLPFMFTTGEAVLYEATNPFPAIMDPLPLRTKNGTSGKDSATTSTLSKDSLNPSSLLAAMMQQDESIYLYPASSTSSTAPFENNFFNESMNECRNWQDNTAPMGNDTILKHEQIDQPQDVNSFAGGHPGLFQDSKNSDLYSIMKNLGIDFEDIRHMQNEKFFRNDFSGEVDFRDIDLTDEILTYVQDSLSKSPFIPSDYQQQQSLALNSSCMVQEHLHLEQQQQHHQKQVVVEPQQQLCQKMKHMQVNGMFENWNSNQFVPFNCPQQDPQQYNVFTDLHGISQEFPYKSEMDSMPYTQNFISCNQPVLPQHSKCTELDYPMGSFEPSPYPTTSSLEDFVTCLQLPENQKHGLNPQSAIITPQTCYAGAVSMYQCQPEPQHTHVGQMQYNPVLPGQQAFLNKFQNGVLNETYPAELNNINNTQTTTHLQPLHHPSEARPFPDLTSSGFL
Outline: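 Stably transfected human liver carcinoma cells (HG2L7.5c1; 20 DRE-firefly luciferase) were incubated 5 h, dosed, and kept 24 h at 37C. Agonism was scored from increased luciferase luminescence.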

[4] = A CellTox Green Cytotoxicity Assay to monitor cytotoxicity in HepG2 cells - 0 hour (AID 1224882); also: nearly all actives have a fitted effect of over 35% in size
Outline: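 HepG2, 600 cells/well premixed w/ CellTox Green; 5 h settle, 37 C/5% CO2; pintool cpd add (DMSO); 37 C, 40 h; fluorescence read at 0, 8, 16, 24, 32, 40 h.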

[5] = qHTS assay to identify small molecule HDAC inhibitors (AID 1259364);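 also: wild-type HCT-116 cells with endogenous class I/II HDAC activity; top concentration of the series differs between compounds; nearly all actives have a fitted effect of over 45% in size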
Outline: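 HCT-116 (wild type), 1,500 cells/well, overnight; compound 2 hr 37C 5% CO2; HDAC-Glo I/II reagent 30 min RT; luminescence readout.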

[6] = qHTS assay to identify small molecule agonists of the sonic hedgehog signaling (Shh) pathway (AID 1259368; calls by dose curve;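 also: NIH/3T3-derived 3T3Gli1-Luc cells carrying a stable Gli1-driven firefly luciferase reporter; series mostly up to about 92 µM; nearly all actives have a fitted effect of over 15% in size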)
Outline: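 Read-out: firefly luciferase luminescence from a Gli1 response element reporter stably integrated in NIH/3T3-derived 3T3Gli1-Luc cells, measured 30 min at room temperature after reagent addition. Compound exposure lasted 24 hr at 37 C, 5% CO2.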

[7] = Caspase-3/7 induction in CHO-K1 cells by small molecules, qHTS assay (AID 1346980); also: nearly all actives have a fitted effect of over 15% in size
Outline: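 Wild-type cells were seeded at 1,500 per well and settled 5 hr at 37 C, 5% CO2, then exposed to DMSO-dissolved compounds for 17 hr. Caspase-Glo 3/7 reagent was added, and luminescence was read after 30min at room temperature.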

[8] = target: Acetylcholinesterase (Homo sapiens) (UniProt P22303); assay: Acetylcholinesterase (AChE) small molecule antagonists: colormetric cell-based qHTS assay (AID 1347395; calls by dose curve; also: nearly all actives have a fitted effect of over 30% in size)
Chain of Acetylcholinesterase (Homo sapiens) (P22303 whole entry, looked up): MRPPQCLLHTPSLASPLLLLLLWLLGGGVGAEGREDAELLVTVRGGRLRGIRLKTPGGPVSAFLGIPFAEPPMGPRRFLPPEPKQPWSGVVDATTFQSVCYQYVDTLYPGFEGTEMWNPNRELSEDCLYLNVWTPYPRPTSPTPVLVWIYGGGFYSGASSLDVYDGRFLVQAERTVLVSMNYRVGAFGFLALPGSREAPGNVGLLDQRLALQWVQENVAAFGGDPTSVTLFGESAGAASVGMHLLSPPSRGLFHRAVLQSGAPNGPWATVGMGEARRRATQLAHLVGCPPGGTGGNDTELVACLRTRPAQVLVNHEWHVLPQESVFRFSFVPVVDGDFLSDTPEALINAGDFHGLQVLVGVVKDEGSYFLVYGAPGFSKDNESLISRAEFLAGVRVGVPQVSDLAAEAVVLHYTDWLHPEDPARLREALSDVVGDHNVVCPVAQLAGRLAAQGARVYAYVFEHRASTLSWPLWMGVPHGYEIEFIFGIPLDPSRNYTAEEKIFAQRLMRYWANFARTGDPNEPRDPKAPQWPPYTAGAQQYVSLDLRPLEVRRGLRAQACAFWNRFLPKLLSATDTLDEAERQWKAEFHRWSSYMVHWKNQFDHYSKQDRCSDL
Outline: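 After overnight attachment at 37 C, SH-SY5Y cells get 30 min compound exposure; detection cocktail (acetylthiocholine, DTNB) then incubates 90 min at 37 C, and absorbance reflects AChE-generated thiocholine.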

[9] = target: Acetylcholinesterase (Homo sapiens) (UniProt P22303); assay: Acetylcholinesterase (AChE) small molecule antagonists: enzyme-based qHTS assay (AID 1347397; calls by dose curve; also: nearly all actives have a fitted effect of over 55% in size); details: Potency: AChE enzyme activity inhibition; outcome: AChE enzyme activity inhibition
Outline: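 Compound or DMSO vehicle was pin-transferred onto recombinant human AChE (50 mU/mL as dispensed) and left 30 min at room temperature. Acetylthiocholine with DTNB then started the reaction, read colorimetrically 10 min later.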

[10] = target: Acetylcholinesterase (Homo sapiens) (UniProt P22303); assay: Acetylcholinesterase (AChE) small molecule antagonists: fluorescence cell-based qHTS assay (AID 1347398; calls by dose curve; also: nearly all actives have a fitted effect of over 50% in size); details: Potency: AChE activity; outcome: AChE activity
Outline: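 Using neuroblastoma SH-SY5Y cells as the enzyme source, test chemicals are preincubated 30 min at 37 C; AChE-driven acetylthiocholine cleavage is then quantified by thiocholine-dependent Thiolite Green fluorescence after 40 min at room temperature.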

[11] = target: Acetylcholinesterase (Homo sapiens) (UniProt P22303); assay: Acetylcholinesterase (AChE) small molecule antagonists: enzyme-based qHTS assay with human liver microsomes (AID 1347399; calls by dose curve; also: nearly all actives have a fitted effect of over 60% in size); details: Potency: qHTS inhibition; outcome: qHTS inhibition
Outline: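 Recombinant human AChE (50 mU/mL in the enzyme mix) and human liver microsomes (0.25 mg/mL final) were preincubated with compound and NADPH (0.25 mg/mL final) for 30 min at 37 C. Acetylthiocholine/DTNB was then added; thiocholine was read colorimetrically after 10 min at room temperature.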

[12] = qHTS assay to identify small molecule agonists of H2AX (AID 1224845; active = well fitted activation curve with a large enough effect in the signal ratio in the repeat runs, not every such curve was filed as active; the % refers to the signal ratio)
Outline: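 Wild-type CHO-K1 cells plated overnight, then exposed 3 hr at 37C to compounds at 15 concentrations (0.76% DMSO). Lysed, then HTRF anti-pH2AX(S139)-cryptate/anti-H2AX-d2 detection after 24 hr at room temperature; emissions 665 and 620 nm.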

[13] = qHTS assay to identify small molecule antagonists of the estrogen related receptor (ERR) signaling pathway - cell viability counter screen (AID 1224818); also: series mostly up to about 46 µM
Outline: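 Fluorescence from CellTiter-Fluor, read 30 min after reagent addition at 37 C, measured viability of ERR cells exposed to compounds for 17.5 h. Cells had settled 6 h before dosing.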

[14] = qHTS assay to identify small molecule antagonists of the estrogen related receptor (ERR) signaling pathway (AID 1224819;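 also: luminescence from an ERR-driven luciferase reporter measured with One-Glo reagent; series mostly up to about 46 µM; nearly all actives have a fitted effect of over 50% in size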)
Outline: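 Luminescence readout (One-Glo, 30 min, RT) of ERR cell line after 18 h compound exposure at 37 C; cells seeded 2,000/well, pre-incubated 6 h, compounds pinned from DMSO stocks.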

[15] = qHTS assay to identify small molecule agonists of the estrogen related receptor (ERR) signaling pathway (AID 1224820)
Outline: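 Following a 6 h settling period, 2,000 ERR cells per well receive DMSO-dissolved compounds by pin tool and incubate 18 h at 37 C; agonist activity is scored from One-Glo luminescence read 30 min post-addition.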

[16] = test system: estrogen-related receptor alpha (ERRalpha) with PGC-1alpha coactivator, human; assay: qHTS assay to identify small molecule antagonists of the estrogen related receptor signaling pathway with the pleiotropic PPARgamma coactivator (PGC) (AID 1224821; calls by dose curve;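 also: series mostly up to about 46 µM; lower luminescence signal means antagonism of PGC/ERR signalling; nearly all actives have a fitted effect of over 50% in size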)
Outline: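 Screening used NTP's PGC/ERR cells, dosed via pin tool with compound in DMSO alongside positive and negative controls. After 18 h at 37 C, One-Glo reagent sat 30 min at room temperature before luminescence detection.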

[17] = qHTS assay to identify small molecule antagonists of the estrogen related receptor signaling pathway with the pleiotropic PPARgamma coactivator (PGC) cell viability counter screen (AID 1224822; also: series mostly up to about 46 µM)
Outline: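 Fluorescence read-out of CellTiter-Fluor after 30 min at 37 C; PGC/ERR cells, 2,000 per well, had been exposed to DMSO-dissolved compounds for 17.5 h following a 6 h pre-incubation.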

[18] = qHTS assay to identify small molecule agonists of the estrogen related receptor signaling pathway with the pleiotropic PPARgamma coactivator (PGC) (AID 1224823)
Outline: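 In this quantitative high-throughput screen, an 18 h, 37 C treatment of PGC/ERR cells with compounds in DMSO preceded a One-Glo luminescence read taken after 30 min at room temperature.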

COc1ccc(CCN2CCC(Nc3nc4ccccc4n3Cc3ccc(F)cc3)CC2)cc1
Potency (Aromatase (Homo sapiens)): 21.1 µM (active)
Potency [1]: 1.25 µM (active)
Potency [2]: 26.6 µM (active)

Clc1ccccc1-c1ccccc1Cl
Potency (Aromatase (Homo sapiens)): 78.1 µM (active)
Potency [3]: inactive
Potency [1]: inactive
Potency [4]: inactive
outcome [5]: inactive
outcome [6]: inactive
Potency [2]: inactive
outcome [7]: inactive
Potency [8]: inactive
Potency [9]: inactive
Potency [10]: inactive
Potency [11]: inactive

CCCCCCCC#N
Potency (Aromatase (Homo sapiens)): inactive
Potency [1]: inactive
Potency [12]: inactive
Potency [2]: inactive
Potency [8]: inactive
Potency [9]: inactive
Potency [10]: inactive
Potency [11]: inactive

Nc1ccccc1[N+](=O)[O-]
Potency (Aromatase (Homo sapiens)): inactive
Potency [3]: inactive
Potency [1]: inactive
Potency [2]: inactive
Potency [8]: inactive
Potency [9]: inactive
Potency [10]: inactive
Potency [11]: inactive

CC(C)(C)OCC1CO1 (stereo not given)
Potency (Aromatase (Homo sapiens)): inactive
Potency [1]: inactive
Potency [8]: inactive
Potency [9]: inactive
Potency [10]: inactive
Potency [11]: inactive

Cc1ccc(N)c([N+](=O)[O-])c1
Potency (Aromatase (Homo sapiens)): inactive
Potency [3]: inactive
Potency [1]: inactive
Potency [8]: inactive
Potency [9]: inactive
Potency [10]: inactive
Potency [11]: inactive

O=[N+]([O-])c1cccc(Cl)c1Cl
Potency [3]: inactive
Potency [1]: inactive
Potency [8]: inactive
Potency [9]: inactive
Potency [10]: inactive
Potency [11]: inactive

Oc1c(Cl)ccc(Cl)c1Cl
Potency (Aromatase (Homo sapiens)): inactive
Potency [3]: inactive
Potency [1]: inactive
Potency [2]: inactive
Potency [8]: inactive
Potency [9]: inactive
Potency [10]: inactive

C1=CC2C3C=CC(C3)C2C1 (stereo not given)
Potency (Aromatase (Homo sapiens)): inactive
Potency [1]: inactive
Potency [8]: inactive
Potency [9]: inactive
Potency [10]: inactive
Potency [11]: inactive

NC(=O)c1cc(N2CC2)c([N+](=O)[O-])cc1[N+](=O)[O-]
Potency [13]: inactive
Potency [14]: inactive
Potency [15]: inactive
Potency [16]: inactive
Potency [17]: inactive
Potency [18]: inactive

OC1CCCCC1N1CCC(c2ccccc2)CC1 (stereo not given)
Potency [13]: inactive
Potency [14]: inactive
Potency [15]: inactive
Potency [16]: inactive
Potency [17]: inactive
Potency [18]: inactive

Oc1ccc2c3c1O[C@H]1c4[nH]c5ccccc5c4C[C@@]4(O)C(C2)N(CC2CC2)CCC314 (stereo not given in full)
Potency [13]: inactive
Potency [14]: inactive
Potency [15]: inactive
Potency [16]: inactive
Potency [17]: inactive
Potency [18]: inactive

N=C(N)c1ccc(CS(=O)(=O)F)cc1
Potency [13]: inactive
Potency [14]: inactive
Potency [15]: inactive
Potency [16]: inactive
Potency [17]: inactive
Potency [18]: inactive

CN(C(=O)Cc1ccc(Cl)c(Cl)c1)C(CN1CCCC1)c1cccc(OCC(=O)O)c1 (stereo not given)
Potency [13]: inactive
Potency [14]: inactive
Potency [15]: inactive
Potency [16]: inactive
Potency [17]: inactive
Potency [18]: inactive

COc1ccc(OC)c(C(O)C(C)N)c1 (stereo not given)
Potency [13]: inactive
Potency [14]: inactive
Potency [15]: inactive
Potency [16]: inactive
Potency [17]: inactive
Potency [18]: inactive

O=C1CCCN1CC#CCN1CCCC1
Potency [13]: inactive
Potency [14]: inactive
Potency [15]: inactive
Potency [16]: inactive
Potency [17]: inactive
Potency [18]: inactive
